In PubChem BioAssay (NCI) one finds growth data, which are given here for 40 molecules.

Compounds without any hit were thinned out: in the full panel of roughly 83,000, 20% have a hit.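 Each cell line was grown in a 96-well plate and treated with one concentration of compound for 48 hours. Values below 10 were considered active.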 Activity calls are given as the source filed them.

The test system of this assay is HS 578T breast. The assay is described as follows: NCI-60 one-dose screen, 48 h (100 = growth as untreated, 0 = no growth, -100 = all killed). The settings on record: 10 µM unless noted. The procedure:
Growth inhibition of the HS 578T human tumor cell line is measured as a screen for anti-cancer activity. Cells are grown in 96 well plates and exposed to the test compound for 48 hours. Compounds are tested at a single concentration, which is 10^-5 M for most compounds. The reported endpoint is percent growth (GI% or GIPRCNT), where numbers from 0 - 100% represent growth inhibition, and numbers from -100% - 0 represent cell death. For example, a value of 40 represents 60% growth inhibition. A value of 0 means no net growth occurred over the course of the experiment. A value of -40 indicates 40% of cells at the beginning of the experiment died by the end of the experiment. A value of -100 means all cells are dead at the end of the experiment.
NCI-60 Human Tumor Cell Lines Screen was performed using the standard one-dose NCI protocol, which is described in more detail at https://dtp.cancer.gov/discovery_development/nci-60/default.htm.
Compounds with GIPRCNT values below 10 were considered active. Activity score was based on GIPRCNT using the following formula: […]
Score is 0 for GIPRCNT values of 100 or above, 50 for GIPRCNT values of 0, and 100 for GIPRCNT values of -100.
As to `Nc1c(C(=O)c2ccccc2)nnc2ncnn12`, the growth was 106% (inactive).

Turning to `COc1ccc(CN2C(=O)/C(=C\c3cc(OC)c(OC)c(OC)c3)c3ccccc32)cc1`, the growth was 47.7% (inactive).

Regarding `CS(=O)(=O)c1ccc(-c2[nH]c3ccc(F)cc3c2/C=N/NC(N)=S)cc1`, the growth was 28% (inactive).

Take `O=C(Oc1ccc([N+](=O)[O-])cc1)c1ccc(CBr)cc1`: the growth was 96.7% (inactive).

As for `Clc1ccc(-c2cn(-c3ccccc3)c(-c3ccccc3)n2)cc1`, the growth was 102% (inactive).

`C[C@H]1[C@H](C)CC[C@]2(C(=O)N3CCN(C)CC3)CC[C@]3(C)C(=CC[C@@H]4[C@@]5(C)C/C(=C/c6cccnc6)C(=O)C(C)(C)[C@@H]5CC[C@]43C)[C@H]12`: the growth is -30.7% (active).

As for `CNC(=O)c1c(NC(=O)c2ccc(C(C)(C)C)cc2)sc2c1CCC(=O)C2`, the growth was 24.2% (inactive).

For `N#Cc1c(NC(=O)c2ccc(Br)cc2)sc2c1CCCC2`, the growth is 39.1% (inactive).

As to `CCC(O)(C(c1ccccc1)c1ccccn1)C(c1ccccc1)c1ccccn1` (stereo not given), the growth was 131% (inactive).

`NC(=S)N/N=C/C(=O)O`: the growth was 84.3% (inactive).

For `N=C(N)c1ccc(-c2ccc(-c3ccc(Cl)cn3)s2)cc1`, the growth is 63.2% (inactive).

As to `C#CC[C@H](N)C(=O)O`, the growth was 111% [20 µM] (inactive).

As to `CCOC(=O)c1c(C)nc2c(c1N)/C(=C/c1ccc(OC)cc1)C(=O)N2Cc1ccc(F)cc1`, the growth was 54.7% (inactive).

With `O=S(=O)(Cc1ccccc1)c1nc2ccccc2s1`, the growth is 96.2% (inactive).

For the molecule `COc1ccc(-n2nnc(C(=O)NCCc3c[nH]c4ccc(F)cc34)c2C)cc1`, the growth was 96.5% (inactive).

As to `CCCCN(Cc1ccc(C(=O)NO)cc1)C(=O)Nc1ccc(OCCCCCCCCCn2cc(CCCCC(=O)N[C@H](C(=O)N3C[C@H](O)C[C@H]3C(=O)NCc3ccc(-c4scnc4C)cc3)C(C)(C)C)nn2)cc1`, the growth is 40.8% (inactive).

For the molecule `COc1cc2nc(Nc3ccc(F)cc3)nc(N)c2cc1OC`, the growth is 111% (inactive).

Take `O=C(Nc1ccccc1Cl)OCCN1CCOCC1`: the growth is 120% (inactive).

For the molecule `N#Cc1cccc(-c2nc3ccccn3c2NCCN2CCOCC2)c1`, the growth is 96.2% (inactive).

On to `CCN(CCO)CC(=O)c1cc(Cl)cc(Cl)c1Cl`, for which the growth was 101% (inactive).

As to `CCn1c(Sc2nnc(NC(=O)CSC(=S)N3CCCCC3)s2)nc2c1c(=O)n(C)c(=O)n2C`, the growth was 91.4% (inactive).

On to `Cc1ccc(S(=O)(=O)NN/C(N)=N\S(=O)(=O)c2cc(C)c(Cl)cc2SCc2ccccc2)cc1`, for which the growth was 70.5% (inactive).

For the molecule `Clc1ccc2[nH]c3c(NCCCN4CCOCC4)ncnc3c2c1`, the growth was 102% (inactive).

For `CNC1(C#N)CCN(Cc2ccccc2)CC1`, the growth was 104% (inactive).

Consider `CCCCn1c(=O)[nH]c(N)c(C(c2ccc(F)cc2)c2c(N)[nH]c(=O)n(CCCC)c2=O)c1=O`, for which the growth is 81.1% (inactive).

With `C[C@@H](C[C@H](CCOCc1cccnc1)c1ccccc1)c1cc2ccccc2o1`, the growth was 85.1% (inactive).

As to `CCNCCNc1cc(C2CCCC2)c(C#N)c2nc3ccccc3n12`, the growth is -6.97% (active).

Turning to `COc1ccc(-c2cc(-c3cc(OC)ccc3O)[nH]c(=O)c2C#N)cc1`, the growth was 36.6% (inactive).

Consider `Cc1csc(NC(=O)c2sc3nc(-c4cccs4)ccc3c2N)n1`, for which the growth was 99.5% (inactive).

For the molecule `c1ccc2c(c1)nc(-n1ccnc1)c1nc3ccccc3n12`, the growth was 70.3% (inactive).

On to `Cc1cc(NS(=O)(=O)c2ccccc2)c(OS(=O)(=O)c2ccccc2)cc1C`, for which the growth was 101% (inactive).

For `Cn1ccc(Cc2cnc(N)s2)n1`, the growth was 93.5% (inactive).

Turning to `CN(CCC(=O)/C(=C\c1ccccc1)c1ccc(Cl)cc1)Cc1ccccc1`, the growth was 28.9% (inactive).

As for `COc1ccc(/C(C)=C(\c2ccc(Cl)cc2)c2ccc(OCCN3CCCCC3)cc2)cc1F`, the growth is 35% (inactive).

With `Cn1cc(Nc2nccc(-c3ccc(N4CCCC4)c(C#N)c3)n2)cn1`, the growth is 32.5% (inactive).

Take `CN(C)c1ccc(/C=N/NC(=O)COc2cc(=O)n(C)c3ccccc23)cc1`: the growth was 120% (inactive).

For the molecule `C=C1C(=O)O[C@H]2[C@H]1CC/C(COC(=O)/C=C/C(=O)NCc1ccc(Cn3c(=O)sn(-c4ccccc4)c3=O)cc1)=C\CC[C@@]1(C)O[C@@H]21`, the growth is 77.8% (inactive).

Consider `CC(C)(C)CC(C)(C)Nc1c(-c2ccc(-c3ccccc3)cc2)nc2cnccn12`, for which the growth is 95.5% (inactive).

In the case of `COc1cc2c(cc1OC)-c1ccc3cc4c(cc3c1N(CCCN(C)C)C2)OCO4`, the growth is 45.5% (inactive).

As for `Cc1ccc(-n2nnc(C3=NCCc4c3[nH]c3ccc(Cl)cc43)c2C)cc1`, the growth was 87.8% (inactive).
